Data: PubChem BioAssay (Tox21)
Values without a mark were called inactive. Inconclusive results are not listed. Where a call stands in place of a potency, no number is given. Activity calls are given as the source filed them. Unless noted, calls come from the whole dose curve; as a rule, active = well fitted curve in the direction sought with a large enough effect in the repeat runs; inconclusive = weak or mixed curves; inactive = no such curve, though single readings can be large; an effect the other way counts as inactive or inconclusive.

Assays:
[1] = qHTS assay to identify small molecule antagonists of the estrogen related receptor (ERR) signaling pathway from Tox21 library - cell viability counter screen (AID 1224834); note: nearly all actives have a fitted effect of over 30% in size; note: potency is the fitted concentration of half-maximal effect
Procedure, shortened: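 In this quantitative HTS format, ERR cells receive compounds in DMSO and are incubated for 17.5 h at 37 C. Live-cell protease activity is then detected with CellTiter-Fluor.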

[2] = qHTS assay to identify small molecule agonists of the constitutive androstane receptor (CAR) signaling pathway - cell viability counter screen (AID 1224836); note: nearly all actives have a fitted effect of over 45% in size; note: potency is the fitted concentration of half-maximal effect
Procedure, shortened: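 Using CellTiter-Fluor, viability of HepG2 cells harbouring hCAR and CYP2B6-2.2kb was measured following 23 h incubation with a 15-concentration compound series plus PK11195 (0.75 uM final).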

[3] = qHTS assay to identify small molecule antagonists of the constitutive androstane receptor (CAR) signaling pathway - cell viability counter screen (AID 1224837); note: nearly all actives have a fitted effect of over 45% in size; note: potency is the fitted concentration of half-maximal effect
Procedure, shortened: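 In quantitative HTS format, compounds at 15 concentrations were applied to HepG2 cells double-transfected with hCAR and CYP2B6-2.2kb under 50 nM CITCO stimulation; live-cell protease activity was read after 23 hr via CellTiter-Fluor.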

[4] = target: Nuclear receptor subfamily 1 group I member 3 (Homo sapiens) (UniProt Q14994); experiment: qHTS assay to identify small molecule antagonists of the constitutive androstane receptor (CAR) signaling pathway (AID 1224838); note: nearly all actives have a fitted effect of over 40% in size
Nuclear receptor subfamily 1 group I member 3 (Homo sapiens), sequence (Q14994 whole entry, looked up): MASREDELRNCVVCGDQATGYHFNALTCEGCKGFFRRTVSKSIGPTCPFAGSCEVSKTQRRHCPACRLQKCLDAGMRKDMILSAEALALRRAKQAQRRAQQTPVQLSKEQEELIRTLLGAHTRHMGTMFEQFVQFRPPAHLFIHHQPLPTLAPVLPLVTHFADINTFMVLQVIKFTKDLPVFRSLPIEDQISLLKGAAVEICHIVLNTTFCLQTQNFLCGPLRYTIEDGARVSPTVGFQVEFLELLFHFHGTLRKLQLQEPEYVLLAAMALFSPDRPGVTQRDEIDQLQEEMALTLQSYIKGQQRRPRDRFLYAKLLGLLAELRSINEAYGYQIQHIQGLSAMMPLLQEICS
Procedure, shortened: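 CITCO-stimulated (50 nM final) HepG2 cells stably transfected with hCAR and CYP2B6-2.2kb luciferase were exposed to compounds at 15 concentrations for 24 h at 37 C/5% CO2. A luciferase reagent was added and luminescence recorded after 30 min.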

[5] = target: Nuclear receptor subfamily 1 group I member 3 (Homo sapiens) (UniProt Q14994); experiment: qHTS assay to identify small molecule agonists of the constitutive androstane receptor (CAR) signaling pathway (AID 1224839);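 note: HepG2 cells stably carrying human CAR and a CYP2B6 luciferase reporter; nearly all actives have a fitted effect of over 15% in size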
Procedure, shortened: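 Double-stable HepG2 cells (hCAR, CYP2B6-2.2kb) seeded 4 h before compound addition. Exposure 24 h with 0.75 uM PK11195 final. Luciferase detected by ONE-Glo.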

[6] = qHTS assay to identify small molecule antagonists of the estrogen related receptor signaling pathway with the pleiotropic PPARgamma coactivator (PGC) from Tox21 10K library - cell viability counter screen (AID 1224840; active = well fitted cell-killing curve with a large enough effect in the repeat runs, not every such curve was filed as active; note: nearly all actives have a fitted effect of over 40% in size; note: potency is the fitted concentration of half-maximal effect)
Procedure, shortened: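 Viability counter screen, PGC/ERR cells: 17.5 h compound exposure at 37 C, CellTiter-Fluor fluorescence endpoint.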

[7] = qHTS assay to identify small molecule antagonists of the estrogen related receptor signaling pathway with the pleiotropic PPARgamma coactivator (PGC) from Tox21 10K library (AID 1224841; call rule not given here; note: actives are mostly falling curves and most rising ones were filed inactive; nearly all actives have a fitted effect of over 50% in size)
Procedure, shortened: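 In the PGC/ERR line, DMSO solutions of test chemicals are pin-delivered to 2,000 cells/well six hours after dispensing. Following eighteen hours' incubation, One-Glo reagent is added and luminescence recorded.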

[8] = qHTS assay to identify small molecule agonists of the estrogen related receptor signaling pathway with the pleiotropic PPARgamma coactivator (PGC) from Tox21 10K library (AID 1224842); note: nearly all actives have a fitted effect of over 15% in size
Procedure, shortened: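 PGC/ERR reporter cell line, 2,000 cells per well, incubated 6 h at 37 C before 23 nL compound in DMSO was added. After 18 h at 37 C, One-Glo luminescence read following 30 min at room temperature.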

[9] = target: Thyrotropin receptor (Homo sapiens) (UniProt P16473); experiment: qHTS assay to identify small molecule agonists of the thyroid stimulating hormone receptor (TSHR) signaling pathway (AID 1224843; calls by dose curve; note: nearly all actives have a fitted effect of over 45% in size)
Thyrotropin receptor (Homo sapiens), sequence (P16473 whole entry, looked up): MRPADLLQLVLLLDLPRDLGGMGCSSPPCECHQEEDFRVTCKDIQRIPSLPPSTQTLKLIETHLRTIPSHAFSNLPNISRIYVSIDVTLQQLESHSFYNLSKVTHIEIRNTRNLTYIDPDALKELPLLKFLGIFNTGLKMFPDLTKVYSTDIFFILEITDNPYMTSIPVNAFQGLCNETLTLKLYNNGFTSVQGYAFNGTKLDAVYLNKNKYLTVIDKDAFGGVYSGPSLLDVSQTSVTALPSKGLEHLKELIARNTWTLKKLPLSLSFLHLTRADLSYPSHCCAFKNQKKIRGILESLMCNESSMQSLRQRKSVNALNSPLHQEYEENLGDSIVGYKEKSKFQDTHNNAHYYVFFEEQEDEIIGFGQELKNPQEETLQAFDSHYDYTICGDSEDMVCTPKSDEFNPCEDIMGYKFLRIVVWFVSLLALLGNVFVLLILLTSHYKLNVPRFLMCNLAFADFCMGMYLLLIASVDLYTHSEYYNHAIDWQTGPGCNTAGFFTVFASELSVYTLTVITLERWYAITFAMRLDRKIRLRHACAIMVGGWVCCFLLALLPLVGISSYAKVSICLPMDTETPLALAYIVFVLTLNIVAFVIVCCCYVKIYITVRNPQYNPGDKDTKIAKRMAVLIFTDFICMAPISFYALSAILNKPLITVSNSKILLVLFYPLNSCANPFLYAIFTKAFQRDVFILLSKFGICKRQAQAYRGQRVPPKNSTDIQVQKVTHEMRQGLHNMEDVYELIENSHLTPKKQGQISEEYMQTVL
Procedure, shortened: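 Agonist-mode screen: TSHR HEK293 cells received test chemicals for half an hour at room temperature, then HTRF cAMP detection reagents for one hour prior to fluorescence measurement. Each chemical ran as a 15-concentration series, triplicated.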

[10] = qHTS assay to identify small molecule agonists of the hypoxia (HIF-1) signaling pathway - cell viability counter screen (AID 1224844; calls by dose curve; note: nearly all actives have a fitted effect of over 50% in size)
Procedure, shortened: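 Same wells as the HIF-1 reporter screen; ME-180 cells carrying HRE-bla, 17 hr treatment at 37C; CellTiter-Glo luminescence read after 30 min at room temperature.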

[11] = qHTS assay to identify small molecule agonists of H2AX (AID 1224845; active = well fitted activation curve with a large enough effect in the signal ratio in the repeat runs, not every such curve was filed as active; the % refers to the signal ratio)
Procedure, shortened: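 Wild-type CHO-K1 cells, plated overnight, exposed 3hr at 37C to 15 concentrations (0.76% DMSO final). Lysed, then HTRF anti-pH2AX (S139) cryptate and anti-H2AX-d2 antibodies, 24 hr room temperature; 665/620 nm emission read.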

[12] = qHTS assay to identify small molecule agonists of the hypoxia (HIF-1) signaling pathway (AID 1224846; active = well fitted activation curve with a large enough effect in the signal ratio in the repeat runs, not every such curve was filed as active; the % refers to the signal ratio)
Procedure, shortened: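 In ME-180 cells bearing an HRE-bla construct, 17 h treatment with DMSO-dissolved compounds at 37C was followed by CCF4-AM loading to quantify reporter induction.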

[13] = qHTS assay to identify small molecule agonists of H2AX - cell viability counter screen (AID 1224847; calls by dose curve; note: top concentration of the series differs between compounds; nearly all actives have a fitted effect of over 30% in size)
Procedure, shortened: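 Quantitative HTS viability measurement: CHO-K1 wild-type cells in serum (10% FBS) medium, short 3 hr drug exposure at 37C with 0.76% DMSO, CellTiter-Glo luminescent detection.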

[14] = qHTS assay to identify small molecule antagonists of the estrogen related receptor (ERR) signaling pathway from Tox21 library (AID 1224848); note: nearly all actives have a fitted effect of over 50% in size; note: potency is the fitted concentration of half-maximal effect
Procedure, shortened: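 Quantitative high-throughput format: ERR reporter cells (2,000/well) pre-incubated 6 h, treated 18 h at 37 C with compounds in DMSO alongside positive and negative controls, then read by ONE-Glo luminescence.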

[15] = qHTS assay to identify small molecule agonists of the estrogen related receptor (ERR) signaling pathway from Tox21 library (AID 1224849; calls by dose curve; note: nearly all actives have a fitted effect of over 15% in size); conditions: ERR reporter cell line, ONE-Glo luciferase, 18 h; at 92.4 µM (top of the series) unless noted
Procedure, shortened: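 Reporter cells (ERR, NTP source) treated with Tox21 10K compounds 18 h, 37 C. Readout: ONE-Glo luminescence, 30 min RT.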

[16] = qHTS RealTime-Glo MT Cell Viability Assay in HepG2 cells - 24 hour (AID 1224867); note: nearly all actives have a fitted effect of over 50% in size; note: potency is the fitted concentration of half-maximal effect
Procedure, shortened: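 Viability was tracked continuously by NanoLuc luminescence from prosubstrate reduced by living HepG2 cells, at successive time points over 40 h of compound exposure. Cells with reagent were preincubated 5 h at 37 °C before compound addition.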

[17] = qHTS RealTime-Glo MT Cell Viability Assay in HEK293 cells - 32 hour (AID 1224868); note: nearly all actives have a fitted effect of over 50% in size; note: potency is the fitted concentration of half-maximal effect
Procedure, shortened: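 Viability tracked continuously by luminescence as live cells reduce a prosubstrate for NanoLuc; HEK293 cells preincubated 5 h, compound-treated at 37 C, and read at 0, 8, 16, 24, 32 and 40 h.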

[18] = A CellTox Green Cytotoxicity Assay to monitor cytotoxicity in HEK293 cells - 0 hour (AID 1224869); note: nearly all actives have a fitted effect of over 50% in size
Procedure, shortened: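 Homogeneous no-lysis format: HEK293 cell suspension mixed with CellTox Green reagent, seeded, incubated 5 h at 37 C/5% CO2, then dosed by pintool with compound in DMSO.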

[19] = qHTS RealTime-Glo MT Cell Viability Assay in HepG2 cells - 40 hour (AID 1224870); note: nearly all actives have a fitted effect of over 50% in size
Procedure, shortened: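 HepG2 cells (600/well) mixed with RealTime-Glo MT reagent, settled 5 h at 37 C/5% CO2 before compound addition. Nonlytic NanoLuc luminescence from viable-cell prosubstrate reduction read repeatedly during 40 h treatment at 37 C.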

[20] = target: Luciferin 4-monooxygenase (Photinus pyralis) (UniProt P08659); experiment: qHTS assay to identify small molecule inhibitors of firefly luciferase (AID 1224835); note: nearly all actives have a fitted effect of over 25% in size
Luciferin 4-monooxygenase (Photinus pyralis), sequence (P08659 whole entry, looked up): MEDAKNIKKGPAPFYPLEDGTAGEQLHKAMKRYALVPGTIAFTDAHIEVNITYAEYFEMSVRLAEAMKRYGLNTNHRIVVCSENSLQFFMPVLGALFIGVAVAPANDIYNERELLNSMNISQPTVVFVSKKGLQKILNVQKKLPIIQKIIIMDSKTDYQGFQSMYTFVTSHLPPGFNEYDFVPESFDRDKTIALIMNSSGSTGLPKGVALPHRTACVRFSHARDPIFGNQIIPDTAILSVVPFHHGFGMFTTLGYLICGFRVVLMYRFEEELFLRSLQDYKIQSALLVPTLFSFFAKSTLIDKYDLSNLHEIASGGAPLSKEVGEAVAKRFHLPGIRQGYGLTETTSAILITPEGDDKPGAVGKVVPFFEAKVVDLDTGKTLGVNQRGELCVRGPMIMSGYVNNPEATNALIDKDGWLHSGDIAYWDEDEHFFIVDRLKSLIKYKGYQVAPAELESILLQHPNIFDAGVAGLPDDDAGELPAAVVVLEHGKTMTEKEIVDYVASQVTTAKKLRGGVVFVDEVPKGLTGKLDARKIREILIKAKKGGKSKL
Procedure, shortened: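 Biochemical qHTS: compounds run as interplate titrations against purified firefly enzyme, with D-luciferin and ATP each at its KM concentration. Light output recorded by CCD imaging.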

Row | SMILES | Potency [1] | Potency [2] | Potency [3] | Potency [4] | Potency [5] | Potency [6] | Potency [7] | Potency [8] | Potency [9] | Potency [10] | Potency [11] | outcome [12] | Potency [13] | Potency [14] | activity change, positive = activation [15] | Potency [16] | Potency [17] | Potency [18] | Potency [19] | Potency [20]
1 | C1COCO1 | inactive | inactive | inactive | inactive | inactive | inactive | inactive | inactive | inactive | inactive | inactive | inactive | inactive | inactive | -2.3% | inactive | inactive | inactive | inactive | 
2 | COCc1c(C(C)C)nc(C(C)C)c(/C=C/[C@@H](O)C[C@@H](O)CC(=O)O)c1-c1ccc(F)cc1 | inactive | inactive | inactive |  | inactive | inactive |  |  | inactive | inactive |  | inactive | inactive |  |  |  |  |  |  | 
3 | CCc1cccc(N(C)C(N)=Nc2cccc3ccccc23)c1 | inactive | inactive | inactive | inactive | inactive | inactive |  |  | inactive | inactive | inactive | inactive |  |  |  | inactive |  | inactive | inactive | 
4 | CNCCCC1c2ccccc2C=Cc2ccccc21 | 29.8 µM (active) |  |  |  |  |  |  |  | inactive |  | inactive |  | inactive |  | -23.5% [at 42.5 µM] | 21.3 µM (active) |  | inactive |  | inactive
5 | Cc1cc(OI)c(C(C)C)cc1-c1cc(C(C)C)c(OI)cc1C | inactive |  | inactive |  | inactive | inactive |  |  | inactive | inactive | inactive | inactive | inactive |  |  | inactive | inactive | inactive | inactive | 
6 | CC1CC(O)CC(C)(C)C1 (configuration not stated) | inactive | inactive | inactive |  | inactive | inactive |  | inactive | inactive | inactive | inactive | inactive | inactive | inactive | -6.05% | inactive | inactive | inactive | inactive | 
7 | OCC1CC=CCC1 (configuration not stated) | inactive | inactive | inactive |  | inactive | inactive |  |  | inactive | inactive |  | inactive | inactive |  |  | inactive | inactive | inactive | inactive | 
8 | CCCCCCCCCCCC[N+](C)(C)CC(=O)[O-] | inactive | inactive | inactive |  | inactive | inactive |  |  | inactive | inactive | inactive | inactive |  |  |  | inactive | inactive | inactive | inactive | 
9 | C/C=C(\C)C(=O)OCCC(C)CCC=C(C)C (configuration not stated) | inactive | inactive | inactive |  |  | inactive |  |  |  | inactive | inactive | inactive | inactive |  |  | inactive | inactive | inactive | inactive | 
10 | Cc1cnc(C)c(C)n1 | inactive | inactive | inactive | inactive | inactive | inactive |  |  | inactive | inactive | inactive | inactive | inactive |  |  | inactive | inactive | inactive | inactive | 
11 | CCOC(=O)[C@@H](C)Oc1ccc(Oc2nc3ccc(Cl)cc3o2)cc1 | inactive | inactive | inactive |  |  |  | inactive | inactive |  | inactive | inactive | inactive |  | 48.6 µM (active) | -39.1% |  | 21.9 µM (active) | inactive |  | 
12 | CCCCCCCC/C=C\CCCCCCCC(=O)OC | inactive | inactive | inactive |  | inactive | inactive |  |  | inactive | inactive |  | inactive | inactive |  |  | inactive | inactive | inactive | inactive | 
13 | C=CCNc1nc(NCC=C)nc(N2CCN(C(c3ccc(F)cc3)c3ccc(F)cc3)CC2)n1 | inactive | inactive | inactive | inactive | inactive | inactive |  |  | inactive | inactive | inactive | inactive |  |  |  | inactive | inactive | inactive | inactive | 
14 | Cc1cc(S(=O)(=O)O)ccc1N=Nc1c(O)ccc2ccccc12 | 30.6 µM (active) | 48.6 µM (active) | 34.4 µM (active) |  |  | 34.4 µM (active) |  | inactive | inactive | inactive |  | inactive |  | inactive | -1.94% | inactive | inactive | inactive | inactive | 
15 | CCC(=O)OC/C=C/c1ccccc1 | inactive | inactive | inactive |  | inactive |  |  |  |  | inactive | inactive | inactive | inactive |  |  | inactive | inactive | inactive | inactive | 
16 | CCCCCCOC(=O)C(C)C | inactive | inactive | inactive |  |  | inactive | inactive | inactive | inactive | inactive | inactive | inactive | inactive | inactive | 7.77% | inactive | inactive | inactive | inactive | 
17 | CC(=O)OCC(=O)[C@H]1CC[C@H]2[C@@H]3CCC4=CC(=O)CC[C@]4(C)[C@H]3CC[C@]12C | inactive | inactive | inactive | inactive | inactive | inactive | inactive | inactive | inactive | inactive | inactive | inactive | inactive | 21.1 µM (active) | -35.1% [at 42.5 µM] | inactive |  | inactive | inactive | 
